Compound activity (PubChem)
Pf growth 96h: Primary qHTS for delayed death inhibitors of the malarial parasite plastid, 96 hour incubation; P. falciparum luciferase reporter growth, 96 h; Potency, µM (highest dose often 28.7 µM), inactives show top-dose activity change, negative = inhibition, actives largely listed as inhibitors; 320,000 compounds, 6.9% hits; further: potency means the concentration at half of the fitted maximal effect; on the % scale 0 is the no-effect control and ±100 the full control effect
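Readout is luminescence from an integrated firefly luciferase in P. falciparum. Red cells, 2% hematocrit and 0.05% parasitemia final, were cultured with compound through two parasite generations (96 hours) at 37 C, 5% CO2.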
Pf growth 48h: Primary qHTS for delayed death inhibitors of the malarial parasite plastid, 48 hour incubation; P. falciparum luciferase growth in erythrocytes, 48 h; Potency, µM (series often up to 28.7 µM), without a hit: at the highest dose activity change, negative = inhibition, actives largely listed as inhibitors; 310,000 compounds, 5.9% hits; further: potency means the concentration at half of the fitted maximal effect; on the % scale 0 is the no-effect control and ±100 the full control effect
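Erythrocytes infected with P. falciparum carrying an integrated firefly luciferase reporter (2% hematocrit, 0.1% parasitemia final) were exposed to compounds in RPMI 1640 with 0.5% Albumax at 37 C, 5% CO2. Growth inhibition was scored as reduced luminescence.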
HCV inhibitor: qHTS Assay for Inhibitors of Hepatitis C Virus (HCV) | AID 651820, 2012 | Huh7.5.1 HCVcc-Cre infection, luciferase reporter, 44 h | 340,000 compounds, 3.4% hits | Potency, µM (top dose mostly 41.8 µM), inactives show at the top dose activity change, negative = inhibition, actives largely listed as inhibitors; further: potency means the concentration at half of the fitted maximal effect; on the % scale 0 is the no-effect control and ±100 the full control effect
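Cells seeded at 1,000/well and cultured 4 h, then compounds added followed by HCVcc-Cre virus (~0.5 moi). After 44 h further culture, luciferase substrate was added, plates held 15 min at room temperature, and luminescence read for 15 sec.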
Shiga inhibitor: A qHTS for Small Molecule Inhibitors of Shiga Toxin | Vero cells, Shiga toxin protein synthesis inhibition reporter | inhibition, % at 38.7 µM | 290,000 compounds, 9.2% hits | AID 2315, 2010; in the data active means inhibition mostly above about 28%, no sharp cut-off; inactive means mostly below about 43%; further: 0% is about no effect
HCMV inh: qHTS Assay for inhibitors of the human cytomegalovirus (HCMV) | HFF cells, HCMV-luciferase reporter, 72 h; stronger effect = lower value | activity change, negative = inhibition, % at 57.5 µM | 410,000 compounds, 4.5% hits; in the data active means activity change below about -60%; inconclusive means no clear call, values can overlap the other calls; inactive means above about -39%; further: on the % scale 0 is the no-effect control and ±100 the full control effect
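Inhibition of viral replication was scored as loss of reporter luminescence in HFFs infected with HCMV-luciferase (MOI 1 PFU/cell) for 72 h; compounds tested at 2 doses, normalized to buffer and Salinomycin controls.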
Cycloheximide cs: Cycloheximide Counterscreen for Small Molecule Inhibitors of Shiga Toxin. 300,000 compounds, 12% hits. AID 2314, 2010. max response, %. cell reporter, cycloheximide protein synthesis inhibition counterscreen; in the data active means max response mostly above about 13%, no sharp cut-off; inactive means mostly below about 14%; further: read at 38.3 µM for the half of the compounds with a filed dose; 0% is about no effect
Starred values were filed as active, the others as inactive; ? = inconclusive; nt = not tested or not shown. An excerpt weighted towards active compounds, which were near 21% of everything screened. Unless noted, the call rests on the fitted dose curve; in most records, active means well fitted inhibition curve with a large enough effect; inconclusive means small, poorly fitted or top-dose-only effect, or another doubt; inactive means no such curve, though single readings can be large or run the other way.

SMILES | Pf growth 96h | Pf growth 48h | HCV inhibitor | Shiga inhibitor | HCMV inh | Cycloheximide cs
Cc1nc2ccc(NC(=O)c3ccc(=O)[nH]c3)cc2s1 | -20% | ? | 14% | 19 | -9 | -6
CC(=O)Oc1ccc2oc(-c3ccccc3)c(C(N)=O)c2c1 | 20% | 16% | 12% | -3 | nt | -3
Clc1ccc(OCCn2cnc3ccccc32)cc1 | nt | ? | ? | 23 | -36 | 14
Cn1c(NC(=O)CCC2CCCCC2)cc(=O)n(C)c1=O | ? | nt | 2% | 113* | 189 | 71*
Cc1ccc(S(=O)(=O)NCc2ccc(C(=O)NCCN(Cc3ccccc3)C(C)C)cc2)cc1 | ? | ? | ? | -22 | ? | 4
CC(NC(=O)c1ccccc1NC(=O)c1ccco1)C(=O)O (stereo unspecified) | -20% | 165% | 3% | 138* | -27 | 76*
Clc1ccc(N2CCN(c3ncnc4c3oc3ccccc34)CC2)cc1 | 38% | 14% | -8% | -9 | 5 | -1
CC(C)(C)c1nc2ccc(NS(=O)(=O)c3ccc(F)c(F)c3F)cc2[nH]1 | 20% | ? | -5% | -8 | -66* | -3
Cc1ccc(NC(=S)N=Nc2c(O)n(C)c3ccc(S(=O)(=O)N4CCOCC4)cc23)cc1 | ? | 2.6µM* | ? | -3 | -77* | -5
CN(C)S(=O)(=O)c1ccc(Cl)c(C(=O)Nc2nc3ccccc3[nH]2)c1 | ? | -15% | -1% | 20 | -10 | 12
C(=N\Nc1nc2ccccc2[nH]1)/c1ccc2ncccc2c1 | ? | 0.15µM* | ? | 58* | -22 | 58*
COc1ccc(C(=O)c2ccc(OC)c(OC)c2)cc1OC | 24% | -8% | 3% | 16 | -14 | -4
CCCc1nnc(NC(=O)C2CCCO2)s1 (stereo unspecified) | 15% | 30% | -5% | 52 | 48 | 25*
N#CCc1nc2c3c4c(sc3ncn2n1)CCCC4 | 10µM* | nt | -4% | -7 | ? | -1
COc1cc(OC)c(N(C)C(=O)Cn2ncc3c([nH]c4ccccc43)c2=O)cc1Cl | nt | nt | nt | nt | 19 | nt
CCCCNC(=O)Nc1ccccn1 | nt | 25% | -18% | 31 | 0 | 10
O=C(CSCc1c(F)cccc1Cl)NCCSCc1ccco1 | -15% | 6% | 4% | 4 | 5 | 7
Nc1nc(SCc2ccc(Cl)cc2Cl)n[nH]1 | nt | 27% | 6% | 27 | 22 | 21*
COc1ccc(/C=C/C(=O)c2c(C)nc3ccccn23)cc1 | ? | 36% | -16% | 107* | -20 | 48*
COc1cc(C(=O)NC(=S)N2CCN(C)CC2)cc(OC)c1OC | nt | nt | 2% | nt | -32 | nt
COc1ccc(C)cc1NC(=O)CSc1nc(=O)n(Cc2ccco2)c2c1CCC2 | nt | nt | nt | nt | -2 | nt
CN(CC(=O)Nc1cccc(F)c1)CC(=O)Nc1ccccc1[N+](=O)[O-] | 13% | 17% | ? | -6 | -87* | 18
Oc1c(C(c2ccc(Cl)cc2Cl)N2CCOCC2)sc2nc(-c3ccco3)nn12 (stereo unspecified) | nt | nt | nt | nt | 2 | nt
Cc1ccc(OCC(=O)Nc2ccc(N3CCN(C(=O)c4ccco4)CC3)cc2)cc1C | 35% | -16% | -23% | 22 | ? | -5
O=C(c1ccco1)N1CCc2[nH]nc(-c3ccc(Cl)cc3)c2C1 | ? | 2% | 11µM* | -5 | -19 | -2
